Pin1 inhibitor: qHTS Assay to Find Inhibitors of Pin1; Potency, µM (doses to about 115 µM), most hits filed as inhibitors; Peptidyl-prolyl cis-trans isomerase NIMA-interacting 1 (Homo sapiens), Q13526; Pin1 FP peptide displacement, HiFluor488, 10 min; hit rate 0.009% among 390,000; active = well fitted inhibition curve with a large enough effect in the polarisation, with a control signal flat, not every such curve was filed as active; inconclusive = small, poorly fitted or top-dose-only effect, or effect the other way, or a change in a side signal; inactive = no such curve, though single readings can be large or run the other way; the % refers to the polarisation
Tb PFK inh: qHTS Assay to Find Inhibitors of T. brucei phosphofructokinase | ATP-dependent 6-phosphofructokinase (Trypanosoma brucei brucei), O15648 | T. brucei PFK, ADP-Glo luminescence | Potency, µM (top dose mostly 57.5 µM), usual class: inhibitors | hit rate 0.17% among 330,000; note: nearly all actives have a fitted effect of over 60% in size
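PFK 1.25 nM, F6P 0.5 mM, ATP 0.1 mM, 0.1 M TEA pH 8.0, 5 mM MgCl2, 0.01% Tween20, 0.1% BSA; 45 min RT. ADP-Glo readout. qHTS titration up to 57 uM; curves fitted, compounds curve-classed.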
TDP1 inh: qHTS Assay for Inhibitors of Tyrosyl-DNA Phosphodiesterase (TDP1). Potency, µM (titrated, usually from 130 µM), actives largely listed as inhibitors. hit rate 0.28% among 350,000. Tyrosyl-DNA phosphodiesterase 1 (Homo sapiens), Q9NUW8. recombinant TDP1, AlphaScreen DNA substrate cleavage; note: nearly all actives have a fitted effect of over 40% in size
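E. coli-derived human Tdp1, 1 nM final. Cpd preinc 15 min RT; substrate 15 nM final, 5 min RT; AS bead mix 10 ug/ml final, 10 min RT. Signal loss = tyrosine-FITC cleavage. No-enzyme wells = max signal.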
S-ASM inh: Inhibitors of Secretory Acid Sphingomyelinase (S-ASM): qHTS | Sphingomyelin phosphodiesterase (Homo sapiens), P17405 | placental ASM, HMU-PC fluorogenic substrate, 60 min | Potency, µM (series often up to 57.5 µM), most hits filed as inhibitors | hit rate 0.006% among 340,000
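Human placenta-derived ASM preincubated with compound 10 min at room temperature, then reacted with 9 uM (final) fluorogenic HMU-PC substrate for 60 min at 37 C. Stop solution raises pH to 10; fluorescence read at Ex 386/Em 447 nm.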
PLK1 PBD inh: qHTS for Inhibitors of PLK1-PDB (polo-like kinase 1 - polo-box domain): Primary Screen. Potency, µM, hits mostly inhibitors. hit rate 2.8% among 360,000. Serine/threonine-protein kinase PLK1 (Homo sapiens), P53350. AID 720504, 2013. Plk1 PBD binding of FITC phosphopeptide, fluorescence polarization; note: series mostly up to about 57 µM; nearly all actives have a fitted effect of over 65% in size
Target sequence (P53350 whole entry, looked up, the tested form may be a part): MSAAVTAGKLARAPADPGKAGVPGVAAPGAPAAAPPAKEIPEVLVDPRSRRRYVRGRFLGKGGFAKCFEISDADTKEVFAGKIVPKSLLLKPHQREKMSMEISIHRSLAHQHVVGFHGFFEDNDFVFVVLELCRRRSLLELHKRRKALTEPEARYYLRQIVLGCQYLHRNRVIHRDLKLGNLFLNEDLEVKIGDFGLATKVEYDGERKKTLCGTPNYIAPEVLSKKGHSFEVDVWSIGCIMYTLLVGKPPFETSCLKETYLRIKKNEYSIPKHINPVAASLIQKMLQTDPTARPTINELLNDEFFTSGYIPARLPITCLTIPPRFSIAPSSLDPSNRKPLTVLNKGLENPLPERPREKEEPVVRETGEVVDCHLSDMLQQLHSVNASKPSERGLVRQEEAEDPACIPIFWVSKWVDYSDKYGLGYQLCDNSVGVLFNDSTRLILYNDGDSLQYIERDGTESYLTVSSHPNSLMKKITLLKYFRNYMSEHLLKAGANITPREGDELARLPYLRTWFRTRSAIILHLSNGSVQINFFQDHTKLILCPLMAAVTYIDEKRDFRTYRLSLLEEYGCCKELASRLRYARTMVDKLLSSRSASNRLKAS
VDR inhibitor: Inhibitors of the vitamin D receptor (VDR): qHTS; Vitamin D3 receptor (Homo sapiens), P11473; VDR-SRC2-3 peptide fluorescence polarization, 2 h; Potency, µM, usual class: inhibitors; hit rate 0.93% among 400,000; AID 504847, 2011
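Reagent solutions, kept cold and dark, are dispensed first; compounds are then pinned in at 23 nl, plates briefly spun, and incubated 2 h at ambient temperature. Inhibition of VDR–SRC2-3 peptide binding is read by fluorescence polarization.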
A number is an active result; 0 = inactive; ? = inconclusive; - = not tested or not shown. In the library only some 3.1% were active in any assay of this set; here they are far more common. Unless noted, calls come from the whole dose curve; as a rule, active = well fitted curve in the direction sought with a large enough effect; inconclusive = small, poorly fitted or top-dose-only effect, or another doubt; inactive = no such curve, though single readings can be large; an effect the other way counts as inactive or inconclusive.

SMILES	Pin1 inhibitor	Tb PFK inh	TDP1 inh	S-ASM inh	PLK1 PBD inh	VDR inhibitor
CCN(CC)CCC(c1ccc(N(C)C)cc1)c1c(OC)cc(OC)c2c1OC(=O)CC2c1ccc(OC)cc1 (stereo not drawn)	0	-	0	-	-	0
S=c1[nH]nc(-c2ccc(Cl)cc2)n1/N=C/C=C/c1ccco1	?	0	0	0	26.7µM	0
CCOc1ccc(NC(=O)CC2C(=O)N(c3ccc(F)cc3)C(=O)N2CCc2sccc2C)cc1 (stereo not drawn)	0	-	0	-	-	0
Cc1ccc(S(=O)(=O)c2c(O)cc(C)c(NS(=O)(=O)c3ccc(Br)cc3)c2C)cc1	0	-	-	-	-	0
CCCOc1ccc(-c2nn(-c3ccccc3)cc2/C=C2\SC(N)=NC2=O)cc1	0	0	0	0	0	0
CC(C)(C)NC(=O)NC(=O)COC(=O)COc1ccc(Cl)cc1Cl	0	0	0	0	11.9µM	?
CCOc1ccccc1Oc1c(C)oc2c(CN3CCN(CCO)CC3)c(O)ccc2c1=O	0	0	0	0	0	0
CC(C)C1N=C(c2ccc3c(c2)OCO3)CC(c2ccccc2O)N1 (stereo not drawn)	0	0	0	0	0	79µM
COc1ccc(/C=C2\C(=O)NC(=O)c3ccccc32)cc1OC	?	-	-	0	4.7µM	?
Cc1ccc(CNC(=O)CCNS(=O)(=O)c2ccc(C)cc2)cc1	0	0	0	0	0	0
Cc1nc(/C(=N/O)C(N)=O)cs1	0	0	0	0	24µM	0
COc1cc(F)c(S(=O)(=O)N2CCN(S(=O)(=O)c3cccs3)CC2)c(F)c1	0	-	0	-	-	-
CCCOC(=O)c1c(NC(=O)C(C)Sc2nc(-c3ccccc3)cc(C(F)(F)F)n2)sc(C(=O)N(C)C)c1C (stereo not drawn)	0	-	0	-	-	?
O=C(Nc1ccc(N2CCN(C(=O)c3ccc(Cl)cc3)CC2)cc1)c1cc2ccccc2o1	0	0	0	0	0	0
COc1ccc(C(=O)OCC(=O)Nc2sccc2C(N)=O)cc1OC	?	0	0	0	0	0
COc1cc(F)cc(F)c1[S+](=O)([O-])N1CCN([S+](=O)([O-])c2ccc3c(c2)OCCO3)CC1	0	-	-	-	-	-
Cc1ccc(/C=C2\SC(=S)N(CCCC(=O)Nc3ccccc3C(=O)O)C2=O)cc1	0	0	0	0	19µM	?
CCc1cccc(-n2nnc(-c3nc(-c4cccs4)no3)c2N)c1	0	-	0	-	-	0
CCOC(=O)c1sc2nc(C)cc(-c3ccccc3)c2c1N	0	0	0	0	0	0
CCCc1nc(SCC(=O)c2ccc3c(c2)NC(=O)CO3)[nH]c(=O)c1CC	0	-	-	0	18.9µM	?
Cc1cc(NC(=O)c2ccccc2)ncc1NC(=O)c1cccs1	0	0	0	0	0	0
CN(C)S(=O)(=O)c1cccc(NC(=O)COC(=O)/C=C/c2ccco2)c1	0	?	-	0	30µM	?
O=C(Nc1ccc2[nH]c(=S)sc2c1)c1ccccc1	0	0	0	0	?	?
CC1CCN(C2=NN3C(=N)/C(=C\c4ccc(OC(=O)c5ccco5)cc4)C(=O)N=C3S2)CC1	?	0	-	0	?	?
CCn1c(SCc2ccc(F)cc2Cl)nc(=O)c2c(C(=O)OC)cc(C3CC3)nc21	0	-	0	-	-	0
SMILES	Pin1 inhibitor	Tb PFK inh	TDP1 inh	S-ASM inh	PLK1 PBD inh	VDR inhibitor
CC1Cc2cc(S(=O)(=O)CCC(=O)Nc3ccc(OC(F)(F)F)cc3)ccc2N1C(=O)C1CC1 (stereo not drawn)	0	-	0	-	-	0
CN(C)S(=O)(=O)c1cccc(NC(=S)Nc2cccc3cnccc23)c1	0	0	0	0	17µM	?
COc1ccccc1CNC(=O)c1cn(C)c2ccc(S(=O)(=O)N(C)C3CCCCC3)cc2c1=O	0	-	0	-	-	0
N#Cc1ccccc1S(=O)(=O)N1CCN(C(=O)c2cc3c(s2)CCC3)CC1	?	0	5µM	0	0	0
COc1ccccc1NC(=O)CC1SC(=N)N(c2ccccc2)C1=O (stereo not drawn)	0	0	0	0	0	0
O=C(O)c1ccc(N/N=C/c2cn(Cc3ccccc3F)c3ccccc23)cc1	?	0	0	0	30µM	0
CCCCOc1nc2ccccc2nc1C(C#N)C(=O)NC1CCCCC1 (stereo not drawn)	0	0	0	0	27µM	0
Brc1cccc(CNCCCN2CCOCC2)c1	0	0	0	0	26.7µM	0
Cc1cccc(N2CCN(C(=O)Cn3c(C)c4cnn(-c5ccccc5)c(=O)c4c3C)CC2)c1C	0	-	0	-	-	0
CNC(=O)C(=O)Nc1nc(C23CC4CC(CC(C4)C2)C3)cs1	0	0	0	0	30µM	0
CC1=CCC2C(=O)N(c3nc4ccccc4n3C)C(=O)C2C1 (stereo not drawn)	0	-	39.8µM	0	0	0
Cc1ccc2c(c1)cc(CN(Cc1ccco1)C(=O)COc1ccccc1)c1nnnn12	0	0	0	0	24µM	0
O=C1OC(c2ccc(Br)cc2)=N/C1=C\c1ccco1	0	0	0	0	0	0
COC(=O)[C@@]1(Cc2ccc(F)cc2)[C@H]2c3cc(C(=O)N4CCCC4)n(CCc4ccccn4)c3C[C@H]2CN1C(=O)c1ccccc1	0	0	0	0	21.2µM	0
CCOC(=O)c1cc(CC)sc1NC(=O)c1ccc2c(c1)OCCO2	0	0	0	0	21.2µM	0
Cc1ccc(C2CC(=O)NC(SCCC(C)C)=C2C#N)cc1 (stereo not drawn)	0	0	0	0	13µM	0
O=C(Nc1ccccc1N1CCN(C(=O)c2ccc(Cl)cc2)CC1)c1cc2ccccc2o1	0	0	0	0	30µM	0
Cc1cc(C(F)(F)F)c(C#N)c(N2CCOCC2)n1	0	0	0	0	3.4µM	?
COCC(=O)N1c2nc(-c3ccco3)nn2C2(CCCCC2)[C@@H]2CCCC[C@@H]21	0	-	0	-	-	0
Cc1ccc(/C=N/NC(=O)c2cc3c(ccc4ccccc43)o2)o1	0	0	0	0	0	0
Cc1ccccc1-c1n[nH]c(=S)n1/N=C/C=C/c1ccco1	-	0	-	0	?	70.8µM
Cc1ccccc1N1C(S)=C(C#N)C(=O)NC1c1ccco1 (stereo not drawn)	0	0	0	0	?	79µM
O=C1C(Cl)=C(N2CCCCC2)C(=O)C(Cl)=C1c1cnc(N2CCCCC2)s1	?	0	0	0	7.5µM	?
O=C(Nc1cc(S(=O)(=O)Nc2ccc(Cl)cc2)ccc1N1CCCCC1)c1ccc(F)cc1	0	0	0	0	12µM	?
O=C(N/N=C/c1cccnc1)c1cc2c(ccc3ccccc32)o1	0	0	0	0	0	0
CCOC(=O)c1sc2nc3c(SCC(=O)O)cc(C(=O)c4cc(F)ccc4O)cn3c(=O)c2c1C	-	0	35µM	0	?	0
Cc1onc(C(=O)Nc2sc3c(c2C#N)CCCC3)c1[N+](=O)[O-]	0	0	0	0	27µM	?

Compound activity: PubChem BioAssay, National Center for Advancing Translational Sciences (NCATS)
